About 79,000 compounds went through this panel and 15% of them were active in at least one assay; those are over-represented in the sample as a whole. Active and inactive are the calls of the source. Cut-off read from the data, not from the text of the source: active = growth inhibition above about 70%; inactive = the rest.
Key:
[1] = NCI Yeast Anticancer Drug Screen. Data for the rad50 strain (AID 155);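 note: 0% = growth of vehicle-only cultures of the same strain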; conditions: S. cerevisiae rad50 strain growth inhibition, active compounds read high
Method in brief: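 DNA repair mutant yeast, compound exposure, growth read-out; inhibition is taken relative to vehicle.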

[2] = NCI Yeast Anticancer Drug Screen. Data for the mec2-1 strain (AID 157); conditions: S. cerevisiae mec2-1 strain, active compounds read high
Method in brief: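 Growth inhibition is read against vehicle-treated controls after compound exposure of the mec2-1 yeast strain, which is defective in DNA damage repair or cell cycle control.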

[3] = NCI Yeast Anticancer Drug Screen. Data for the sgs1 mgt1 strain (AID 161);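 note: 0% = growth of cultures given vehicle only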; conditions: S. cerevisiae sgs1 mgt1 strain, active compounds read high
Method in brief: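 Yeast cells carrying a defined DNA-repair defect were exposed to test compounds. Growth inhibition was measured relative to vehicle-treated controls.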

[4] = NCI Yeast Anticancer Drug Screen. Data for the cln2 rad14 strain (AID 165);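 note: 0% = growth equal to vehicle treated cultures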; conditions: S. cerevisiae cln2 rad14 strain, active compounds read high
Method in brief: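 Growth inhibition, relative to vehicle-treated controls, is the read-out. The test organism is a yeast strain with defined genetic alterations, cln2 rad14.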

[5] = NCI Yeast Anticancer Drug Screen. Data for the bub3 strain (AID 167); conditions: S. cerevisiae bub3 mutant strain, active compounds read high
Method in brief: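 In this screen, a yeast mutant lacking normal mitotic checkpoint function is challenged with compound. Relative growth versus vehicle gives the inhibition value.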

[6] = NCI Yeast Anticancer Drug Screen. Data for the mlh1 rad18 strain (AID 175); conditions: S. cerevisiae mlh1 rad18 strain growth inhibition, active compounds read high
Method in brief: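 Cells of a genetically altered yeast strain, deficient in DNA damage repair, were treated with compound. Their growth was then compared with that of vehicle-treated cultures to give inhibition.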

[7] = at 5.0 µM (retest, dose inferred, filed as 0.5)
[8] = at 50.0 µM (retest, dose inferred, filed as 5.0)

Measured: growth inhibition

O=C(CBr)c1cc(-c2ccc(Cl)cc2)nc2ccccc12
inactive: [4]; [7] 35%
active: [1]; [7] 86% | [1]; [8] 98% | [1]; at 50.0 µM 98.9% | [2]; [7] 95% | [2]; [8] 99% | [2]; at 50.0 µM 99% | [3]; [7] 100% | [3]; [8] 99% | [3]; at 50.0 µM 99% | [4]; [8] 98% | [4]; at 50.0 µM 98% | [5]; [7] 95% | [5]; [8] 99% | [5]; at 50.0 µM 98.7% | [6]; [7] 97% | [6]; [8] 98% | [6]; at 50.0 µM 98.8%

O=CC(I)=C(c1ccccc1)c1ccccc1
active: [1]; at 50.0 µM 88.8% | [2]; at 50.0 µM 92.3% | [3]; at 50.0 µM 86.4% | [4]; at 50.0 µM 89.8% | [5]; at 50.0 µM 89.5% | [6]; at 50.0 µM 86.3%
inactive: [1]; [7] 21% | [1]; [8] 21% | [2]; [7] 13% | [2]; [8] 13% | [3]; [7] 9% | [3]; [8] 9% | [4]; [7] 4% | [4]; [8] 4% | [5]; [7] -2% | [5]; [8] -2% | [6]; [7] 21% | [6]; [8] 21%

c1ccc(CN2CCC3(CC2)SSC2(CCN(Cc4ccccc4)CC2)SS3)cc1
inactive: [1]; [7] 0% | [1]; [8] 34% | [2]; [7] 14% | [2]; [8] -3% | [2]; at 50.0 µM 24.4% | [3]; [7] 5% | [3]; [8] 35% | [3]; at 50.0 µM 30.9% | [4]; [7] 31% | [4]; [8] 21% | [4]; at 50.0 µM 29.8% | [5]; [7] 16% | [5]; [8] 18% | [5]; at 50.0 µM 42.2% | [6]; [7] 7% | [6]; [8] 19% | [6]; at 50.0 µM 45.9%
active: [1]; at 50.0 µM 73.1%

CC(OC(=O)Nc1cccc(Cl)c1)c1ccccc1 (stereo not given)
inactive: [1]; [7] 18% | [2]; [7] 8% | [3]; [7] 12% | [4]; [7] 7% | [5]; [7] 11% | [6]; [7] 11%
active: [1]; [8] 99% | [1]; at 50.0 µM 99.2% | [2]; [8] 99% | [2]; at 50.0 µM 99.5% | [3]; [8] 99% | [3]; at 50.0 µM 99.5% | [4]; [8] 99% | [4]; at 50.0 µM 99% | [5]; [8] 99% | [5]; at 50.0 µM 99.7% | [6]; [8] 99% | [6]; at 50.0 µM 99.2%

Nc1cc(Cl)c2c(c1)Cc1ccccc1-2
active: [1]; [8] 96% | [1]; at 50.0 µM 76.8% | [2]; [8] 95% | [3]; [8] 96% | [3]; at 50.0 µM 84.8% | [4]; [8] 94% | [5]; [8] 94% | [5]; at 50.0 µM 70.8% | [6]; [8] 94% | [6]; at 50.0 µM 86.8%
inactive: [1]; [7] 3% | [2]; [7] 2% | [2]; at 50.0 µM 9.45% | [3]; [7] 7% | [4]; [7] -7% | [4]; at 50.0 µM -22.4% | [5]; [7] -6% | [6]; [7] 0%

O=Nc1c(-c2c[nH]c3ccccc23)[nH]c2ccccc12
inactive: [1]; [7] 8% | [1]; [8] 60% | [1]; at 50.0 µM 51.1% | [2]; [7] 7% | [2]; [8] 44% | [2]; at 50.0 µM 24.2% | [3]; [7] 13% | [3]; [8] 56% | [3]; at 50.0 µM 16% | [4]; [7] -8% | [4]; [8] 33% | [4]; at 50.0 µM 16.9% | [5]; [7] 13% | [5]; at 50.0 µM 69% | [6]; [7] 12% | [6]; [8] 53% | [6]; at 50.0 µM 26.1%
active: [5]; [8] 84%

CCCC(CC)c1cc(O)c(O)cc1C(CC)CCC (stereo not given)
active: [1]; at 50.0 µM 73% | [4]; [8] 70% | [4]; at 50.0 µM 79.8% | [6]; at 50.0 µM 77.8%
inactive: [1]; [7] 1% | [1]; [8] 56% | [2]; [7] -18% | [2]; [8] 33% | [2]; at 50.0 µM 69.5% | [3]; [7] 9% | [3]; [8] 29% | [3]; at 50.0 µM 43.9% | [4]; [7] -5% | [5]; [7] -9% | [5]; [8] 54% | [5]; at 50.0 µM 65.8% | [6]; [7] 6% | [6]; [8] 62%

CCN(CC)CCCC(=O)Nc1cc(OC)cc2cccnc12
inactive: [1]; [7] 2% | [1]; [8] 0% | [1]; at 50.0 µM 3.65% | [2]; [7] 15% | [2]; [8] -3% | [2]; at 50.0 µM 6.3% | [3]; [7] 8% | [3]; [8] 1% | [3]; at 50.0 µM -4.7% | [4]; [7] 1% | [4]; [8] -1% | [4]; at 50.0 µM -2.55% | [5]; [7] 1% | [5]; [8] -3% | [5]; at 50.0 µM -1.85% | [6]; [7] 2% | [6]; [8] -1% | [6]; at 50.0 µM 13.4%

COc1cc2c(c(-c3cn(C)c4ccccc34)c1OC)OCO2
active: [3]; at 50.0 µM 86% | [5]; [8] 78% | [5]; at 50.0 µM 84.5%
inactive: [1]; [7] 4% | [1]; [8] 24% | [1]; at 50.0 µM 36.2% | [2]; [7] 0% | [2]; [8] 54% | [2]; at 50.0 µM 15.3% | [3]; [7] 4% | [3]; [8] 59% | [4]; [7] -1% | [4]; [8] 1% | [4]; at 50.0 µM -30.6% | [5]; [7] 2% | [6]; [7] 0% | [6]; [8] 35% | [6]; at 50.0 µM 41.9%

O=C(/C=C/c1cccc([N+](=O)[O-])c1)CCl
active: [1]; [8] 98% | [1]; at 50.0 µM 99.3% | [2]; [8] 99% | [2]; at 50.0 µM 99.6% | [3]; [8] 99% | [3]; at 50.0 µM 99.2% | [4]; [8] 98% | [4]; at 50.0 µM 98.9% | [5]; [8] 98% | [5]; at 50.0 µM 99.5% | [6]; [8] 98% | [6]; at 50.0 µM 99.3%
inactive: [1]; [7] 1% | [2]; [7] -20% | [3]; [7] 13% | [4]; [7] -22% | [5]; [7] 14% | [6]; [7] -32%

— PubChem BioAssay (NCI)
